Source: PubChem BioAssay AID1159580 (chemical genetic matrix, 2015)
Screen size: about 5,500 compounds; about 2,000 (36%) were called active. Inconclusive results (about 18%) are left out. Rule as the data show it: active = normalized growth mostly below about 0.91 (no sharp cut-off); inconclusive = no clear call, values can overlap the other calls; inactive = mostly above about 0.92. The list shows a part of the results.

Test: chemical genetic growth profiling, strain panel (AID 1159580);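 also: tested at 20 µM; growth read once vehicle control cultures reached saturation at 30 °C; 1 = growth at the plate median or of vehicle wells; lower values mean less growth of the strain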
Conditions: growth OD

Measured: normalized growth

Oc1cc(O)c2c(c1)O[C@H](c1ccc(O)c(O)c1)[C@H](O)C2
inactive: S. cerevisiae deletion strains, locus YJR043C, strain POL32, hits give low values 1.07 | S. cerevisiae deletion strains, locus YJR066W, strain TOR1, hits give low values 0.94 | S. cerevisiae deletion strains, locus YKL009W, strain mrt4, hits give low values 0.972 | S. cerevisiae deletion strains, locus YKL068W, hits give low values 0.979 | S. cerevisiae deletion strains, locus YKL085W, strain MDH1 (second series), hits give low values 0.981 | S. cerevisiae deletion strains, locus YKL085W, strain MDH1, hits give low values 0.981 | S. cerevisiae deletion strains, locus YKL160W, strain elf1, hits give low values 1 | S. cerevisiae deletion strains, locus YKR001C, strain vps1, hits give low values 1 | S. cerevisiae deletion strains, locus YKR026C, strain gcn3, hits give low values 1 | S. cerevisiae deletion strains, locus YKR091W, strain srl3, hits give low values 0.999 | S. cerevisiae deletion strains, locus YLL001W, strain dnm1, hits give low values 0.994 | S. cerevisiae deletion strains, locus YLL026W, hits give low values 1.01 | S. cerevisiae deletion strains, locus YLL041C, strain sdh2, hits give low values 1.01 | S. cerevisiae deletion strains, locus YLR027C, strain aat2, hits give low values 0.996 | S. cerevisiae deletion strains, locus YLR039C, strain RIC1, hits give low values 1.08 | S. cerevisiae deletion strains, locus YLR058C, strain SHM2, hits give low values 1.01 | S. cerevisiae deletion strains, locus YLR102C, strain apc9, hits give low values 0.982 | S. cerevisiae deletion strains, locus YLR113W, strain HOG1, hits give low values 1.02 | S. cerevisiae deletion strains, locus YLR221C, strain rsa3, hits give low values 1.04 | S. cerevisiae deletion strains, locus YLR258W, strain gsy2, hits give low values 1.01 | S. cerevisiae deletion strains, locus YLR262C, strain YPT6 (second series), hits give low values 0.997 | S. cerevisiae deletion strains, locus YLR262C, strain YPT6, hits give low values 1.06 | S. cerevisiae deletion strains, locus YLR268W, strain sec22, hits give low values 0.979 | S. cerevisiae deletion strains, locus YLR320W, strain mms22, hits give low values 1.05 | S. cerevisiae deletion strains, locus YLR330W, strain CHS5, hits give low values 1.01 | S. cerevisiae deletion strains, locus YLR342W, strain FKS1 (second series), hits give low values 1.04 | S. cerevisiae deletion strains, locus YLR342W, strain FKS1, hits give low values 1.01 | S. cerevisiae deletion strains, locus YLR357W, strain rsc2, hits give low values 0.992 | S. cerevisiae deletion strains, locus YLR370C, strain arc18, hits give low values 1.01 | S. cerevisiae deletion strains, locus YLR371W, strain rom2, hits give low values 0.975 | S. cerevisiae deletion strains, locus YLR384C, strain iki3, hits give low values 0.995 | S. cerevisiae deletion strains, locus YLR418C, strain cdc73, hits give low values 1.03 | S. cerevisiae deletion strains, locus YML016C, strain PPZ1, hits give low values 0.992 | S. cerevisiae deletion strains, locus YML032C, strain rad52, hits give low values 1.01 | S. cerevisiae deletion strains, locus YML120C, strain ndi1, hits give low values 0.996 | S. cerevisiae deletion strains, locus YML124C, strain tub3, hits give low values 0.992 | S. cerevisiae deletion strains, locus YMR058W, strain fet3, hits give low values 1.02 | S. cerevisiae deletion strains, locus YMR078C, strain ctf18, hits give low values 0.977 | S. cerevisiae deletion strains, locus YMR125W, strain sto1, hits give low values 1 | S. cerevisiae deletion strains, locus YMR129W, hits give low values 1 | S. cerevisiae deletion strains, locus YMR205C, strain PFK2, hits give low values 1.03 | S. cerevisiae deletion strains, locus YMR223W, strain ubp8, hits give low values 1 | S. cerevisiae deletion strains, locus YMR231W, strain pep5, hits give low values 0.981 | S. cerevisiae deletion strains, locus YMR307W, strain GAS1, hits give low values 1.22 | S. cerevisiae deletion strains, locus YNL067W, strain RPL9B, hits give low values 0.971 | S. cerevisiae deletion strains, locus YNL071W, strain lat1, hits give low values 1.01 | S. cerevisiae deletion strains, locus YNL183C, strain NPR1, hits give low values 0.95 | S. cerevisiae deletion strains, locus YNL209W, strain ssb2, hits give low values 0.994 | S. cerevisiae deletion strains, locus YNL233W, strain BNI4, hits give low values 1.01 | S. cerevisiae deletion strains, locus YNL248C, strain rpa49, hits give low values 1 | S. cerevisiae deletion strains, locus YNL250W, strain rad50, hits give low values 0.937 | S. cerevisiae deletion strains, locus YNL271C, strain bni1, hits give low values 0.984 | S. cerevisiae deletion strains, locus YNL298W, strain CLA4, hits give low values 1.01 | S. cerevisiae deletion strains, locus YNL307C, strain MCK1, hits give low values 0.977 | S. cerevisiae deletion strains, locus YNL322C, strain KRE1 (second series), hits give low values 1.01 | S. cerevisiae deletion strains, locus YNL322C, strain KRE1, hits give low values 1.01 | S. cerevisiae deletion strains, locus YNR049C, strain mso1, hits give low values 1.01 | S. cerevisiae deletion strains, locus YNR052C, strain pop2, hits give low values 0.991 | S. cerevisiae deletion strains, locus YOL006C, strain TOP1, hits give low values 1.03 | S. cerevisiae deletion strains, locus YOL012C, strain htz1 1.18 | S. cerevisiae deletion strains, locus YOL147C, strain pex11, hits give low values 0.998 | S. cerevisiae deletion strains, locus YOR001W, strain rrp6, hits give low values 1.04 | S. cerevisiae deletion strains, locus YOR061W, strain CKA2, hits give low values 0.998 | S. cerevisiae deletion strains, locus YOR069W, strain VPS5, hits give low values 0.999 | S. cerevisiae deletion strains, locus YOR070C, strain gyp1, hits give low values 1 | S. cerevisiae deletion strains, locus YOR080W, strain dia2, hits give low values 1.01 | S. cerevisiae deletion strains, locus YOR083W, strain WHI5, hits give low values 1.01 | S. cerevisiae deletion strains, locus YOR106W, strain vam3, hits give low values 1.03 | S. cerevisiae deletion strains, locus YOR136W, strain idh2, hits give low values 0.985 | S. cerevisiae deletion strains, locus YOR144C, strain elg1, hits give low values 1.01 | S. cerevisiae deletion strains, locus YOR184W, strain ser1, hits give low values 1 | S. cerevisiae deletion strains, locus YOR231W, strain MKK1, hits give low values 0.992 | S. cerevisiae deletion strains, locus YOR265W, strain rbl2, hits give low values 1.02 | S. cerevisiae deletion strains, locus YOR270C, strain vph1, hits give low values 1.08 | S. cerevisiae deletion strains, locus YOR290C, strain snf2, hits give low values 0.99 | S. cerevisiae deletion strains, locus YOR316C, strain cot1, hits give low values 0.989 | S. cerevisiae deletion strains, locus YPL051W, strain arl3, hits give low values 1.01 | S. cerevisiae deletion strains, locus YPL078C, strain atp4, hits give low values 1.03 | S. cerevisiae deletion strains, locus YPL106C, strain sse1, hits give low values 1.01 | S. cerevisiae deletion strains, locus YPL240C, strain hsp82, hits give low values 1.01 | S. cerevisiae deletion strains, locus YPL256C, strain CLN2, hits give low values 0.98 | S. cerevisiae deletion strains, locus YPR119W, strain clb2, hits give low values 0.978 | S. cerevisiae deletion strains, locus YPR141C, strain kar3, hits give low values 0.976 | S. cerevisiae deletion strains, locus YPR163C, strain tif3, hits give low values 0.991 | S. cerevisiae deletion strains, locus YPR167C, strain met16, hits give low values 0.987 | S. cerevisiae deletion strains, strain wtn01, hits give low values 0.992 | S. cerevisiae strains, strain wild type, hits give low values 1.01
